# Test results: PubChem BioAssay (Tox21)
# Records with an inconclusive call do not appear. The source holds several records for some structures; these can differ, active in one and inactive in another. Activity calls are given as the source filed them. Calls follow the shape of the full dose curve.
# Target: Acetylcholinesterase (Homo sapiens) (UniProt P22303)
# Assay: Acetylcholinesterase (AChE) small molecule antagonists: colormetric cell-based qHTS assay (AID 1347395); also: nearly all actives have a fitted effect of over 30% in size; also: potency is read from the fitted curve at half-maximal effect
# Conditions: SH-SY5Y cells AChE activity, colorimetric (Ellman); series mostly up to 115 µM; activity, negative = inhibition: at the top concentration
# Outline: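 Homogeneous whole-cell format. SH-SY5Y cells seeded overnight, dosed with compound (30 min, 37 C, 5% CO2), then given DTNB/acetylthiocholine cocktail for 90 min at 37 C; colorimetric signal.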
# % is scaled to controls: 0 for no effect and ±100 for the full control effect.
# Acetylcholinesterase (Homo sapiens), sequence (P22303 whole entry, looked up): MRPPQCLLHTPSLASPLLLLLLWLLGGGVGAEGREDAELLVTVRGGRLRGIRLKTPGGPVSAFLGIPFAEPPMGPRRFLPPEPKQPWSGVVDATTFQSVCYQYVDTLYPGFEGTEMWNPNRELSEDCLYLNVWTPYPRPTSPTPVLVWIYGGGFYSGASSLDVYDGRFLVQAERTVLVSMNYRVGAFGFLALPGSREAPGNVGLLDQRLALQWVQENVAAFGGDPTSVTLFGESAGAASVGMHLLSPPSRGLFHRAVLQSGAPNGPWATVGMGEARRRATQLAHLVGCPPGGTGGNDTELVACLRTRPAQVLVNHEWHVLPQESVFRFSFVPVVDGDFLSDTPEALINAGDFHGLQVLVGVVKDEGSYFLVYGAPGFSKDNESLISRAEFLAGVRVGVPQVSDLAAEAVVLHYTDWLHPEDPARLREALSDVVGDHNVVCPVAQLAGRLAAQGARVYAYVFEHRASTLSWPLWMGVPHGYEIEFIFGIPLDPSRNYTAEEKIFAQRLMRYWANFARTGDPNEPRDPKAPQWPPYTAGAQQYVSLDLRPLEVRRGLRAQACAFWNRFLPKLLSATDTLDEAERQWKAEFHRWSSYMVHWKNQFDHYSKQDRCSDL
SMILES,"activity, negative = inhibition",Potency
CNC1CCCN(c2c(F)cc3c(=O)c(C(=O)O)cn(C4CC4)c3c2OC)C1 (stereo not given),2.47% [at 52.9 µM] (inactive),–
C=CC(=O)OCC(O)COc1ccccc1 (stereo not given),3.19% (inactive),–
CC(C)CC(=O)C1C(=O)c2ccccc2C1=O,5.53% (inactive),–
C/C=C\C/C=C/CCCCCCCCOC(C)=O,-8.67% (inactive),–
C/C=C(\C)C(C)=O,-3.94% (inactive),–
COc1ccc(S(=O)(=O)N2C(=O)[C@@](c3ccccc3OC)(N3C[C@H](O)C[C@H]3C(=O)N(C)C)c3cc(Cl)ccc32)c(OC)c1,-3.92% (inactive),–
O=C(c1ccccc1O)c1ccccc1O,0.829% (inactive),–
OC1OC[C@@H](O)[C@H](O)[C@H]1O (stereo not given in full),-2.47% (inactive),–
c1ccc(SCCSc2ccccc2)cc1,2.09% (inactive),–
Brc1nc2ccccc2s1,–,inactive
N[C@H]1C(O)O[C@H](CO)[C@H](O)[C@@H]1O (stereo not given in full),2.42% (inactive),–
Clc1ccc2cc3ccccc3cc2c1,-1.46% (inactive),–
c1ccc(SSc2ccccc2)cc1,2.38% (inactive),–
O=C1CCCCCN1SSN1CCCCCC1=O,0.631% (inactive),–
CCn1ccc(NS(=O)(=O)c2ccc(N)cc2)nc1=O,1.5% [at 52.9 µM] (inactive),–
CC1(C)Oc2ccc(C#N)cc2[C@@H](N2CCCC2=O)[C@@H]1O,-0.176% [at 52.9 µM] (inactive),–
CC1CCC2CC1C2(C)C (stereo not given),–,inactive
C[Si](NC1CCCCC1)(NC1CCCCC1)NC1CCCCC1,3.41% (inactive),–
CC(C)(C)C1=CC(=O)C(C(C)(C)C)=CC1=O,15% [at 52.9 µM] (inactive),–
N[C@H](C(=O)O)c1ccc(O)cc1,0% [at 23.6 µM] (inactive),–

SMILES,"activity, negative = inhibition",Potency
CC(=O)Nc1c(I)cc(I)c(C(=O)O)c1I,9.02% [at 52.9 µM] (inactive),–
CCCCNS(=O)(=O)c1ccccc1,–,inactive
O=c1[nH]c(=O)c2[nH]c(=O)[nH]c2[nH]1,0.0138% [at 10.5 µM] (inactive),–
CCN(CC)C(=O)C1CN2CCc3cc(OC)c(OC)cc3C2CC1OC(C)=O (stereo not given),-0.675% [at 52.9 µM] (inactive),–
O=C(CCCCCCCCC#CI)Oc1ccccc1,-1.46% [at 52.9 µM] (inactive),–
CCCCCCCCCCOS(=O)(=O)O,3.62% (inactive),–
CCCCCCCC/C=C\CCCCCCCC(=O)OCCOC(=O)CCCCCCC/C=C\CCCCCCCC,-7.26% (inactive),–
CCCCCCOC(=O)CCCCCCCC(=O)OCCCCCC,-2.85% (inactive),–
CC(=O)OCC(C)C,-0.0315% (inactive),–
O=C(O)c1ccccc1,–,3.74 µM (active) and inactive
CC(C)(C)CCCCCCOC(=O)c1ccccc1C(=O)OCCCCCCC(C)(C)C,-7.42% (inactive),–
CC(C)CC(C)CC(O)CC(C)C (stereo not given),–,inactive
COc1ccc(Br)c(C)c1,0% (inactive),–
O=C(O)CS,–,inactive
CCCn1cnc2c1c(=O)n(CCCCC(C)=O)c(=O)n2C,1.67% [at 52.9 µM] (inactive),–
C[N+](C)(C)CCOC(=O)CCC(=O)OCC[N+](C)(C)C,-9.87% [at 52.9 µM] (inactive),–
CCN(CC)CCSC(=O)C(c1ccccc1)c1ccccc1,-1.43% [at 52.9 µM] (inactive),–
CCCc1ccc(OCC(=O)N2CCN(C(=O)COc3ccc(CCC)cc3OC)CC2)c(OC)c1,2.37% [at 52.9 µM] (inactive),–
CCCC/C=C/C=C\C=O,0.19% (inactive),–
CCCCCCCCCCCCCCCC(=O)O,–,inactive

# Target: Acetylcholinesterase (Homo sapiens) (UniProt P22303)
# Assay: Acetylcholinesterase (AChE) small molecule antagonists: enzyme-based qHTS assay (AID 1347397); also: nearly all actives have a fitted effect of over 55% in size
# Conditions: Potency: AChE enzyme activity inhibition; outcome: AChE enzyme activity inhibition; series mostly up to 115 µM; activity change, negative = inhibition: at the top concentration
# Outline: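 Enzyme inhibition was scored from DTNB-detected thiocholine formed by recombinant human AChE acting on acetylthiocholine. The 30 min compound preincubation and 10 min substrate reaction were both run at room temperature, with DMSO as vehicle control.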
SMILES,"activity change, negative = inhibition",Potency
CNC1CCCN(c2c(F)cc3c(=O)c(C(=O)O)cn(C4CC4)c3c2OC)C1 (stereo not given),1.6% [at 53 µM] (inactive),–
C=CC(=O)OCC(O)COc1ccccc1 (stereo not given),0.485% (inactive),–
CC(C)CC(=O)C1C(=O)c2ccccc2C1=O,1.5% (inactive),–
C/C=C\C/C=C/CCCCCCCCOC(C)=O,-0.732% (inactive),–
C/C=C(\C)C(C)=O,1.21% (inactive),–
COc1ccc(S(=O)(=O)N2C(=O)[C@@](c3ccccc3OC)(N3C[C@H](O)C[C@H]3C(=O)N(C)C)c3cc(Cl)ccc32)c(OC)c1,1.86% (inactive),–
O=C(c1ccccc1O)c1ccccc1O,0.0065% (inactive),–
OC1OC[C@@H](O)[C@H](O)[C@H]1O (stereo not given in full),0.0264% (inactive),–
c1ccc(SCCSc2ccccc2)cc1,-0.814% (inactive),–
Brc1nc2ccccc2s1,–,inactive
N[C@H]1C(O)O[C@H](CO)[C@H](O)[C@@H]1O (stereo not given in full),1.96% (inactive),–
Clc1ccc2cc3ccccc3cc2c1,1.88% (inactive),–
c1ccc(SSc2ccccc2)cc1,-0.772% (inactive),–
O=C1CCCCCN1SSN1CCCCCC1=O,-3% (inactive),–
CCn1ccc(NS(=O)(=O)c2ccc(N)cc2)nc1=O,-0.226% [at 53 µM] (inactive),–
CC1(C)Oc2ccc(C#N)cc2[C@@H](N2CCCC2=O)[C@@H]1O,-0.169% [at 53 µM] (inactive),–
CC1CCC2CC1C2(C)C (stereo not given),–,inactive
C[Si](NC1CCCCC1)(NC1CCCCC1)NC1CCCCC1,-0.393% (inactive),–
CC(C)(C)C1=CC(=O)C(C(C)(C)C)=CC1=O,-0.423% [at 53 µM] (inactive),–
N[C@H](C(=O)O)c1ccc(O)cc1,0.185% [at 23.6 µM] (inactive),–

SMILES,"activity change, negative = inhibition",Potency
CC(=O)Nc1c(I)cc(I)c(C(=O)O)c1I,-0.133% [at 53 µM] (inactive),–
CCCCNS(=O)(=O)c1ccccc1,–,inactive
O=c1[nH]c(=O)c2[nH]c(=O)[nH]c2[nH]1,2.79% [at 10.5 µM] (inactive),–
CCN(CC)C(=O)C1CN2CCc3cc(OC)c(OC)cc3C2CC1OC(C)=O (stereo not given),-1.11% [at 53 µM] (inactive),–
O=C(CCCCCCCCC#CI)Oc1ccccc1,0.277% [at 53 µM] (inactive),–
CCCCCCCCCCOS(=O)(=O)O,1.42% (inactive),–
CCCCCCCC/C=C\CCCCCCCC(=O)OCCOC(=O)CCCCCCC/C=C\CCCCCCCC,-4.23% (inactive),–
CCCCCCOC(=O)CCCCCCCC(=O)OCCCCCC,-0.55% (inactive),–
CC(=O)OCC(C)C,1.29% (inactive),–
O=C(O)c1ccccc1,–,inactive
CC(C)(C)CCCCCCOC(=O)c1ccccc1C(=O)OCCCCCCC(C)(C)C,-0.278% (inactive),–
CC(C)CC(C)CC(O)CC(C)C (stereo not given),–,inactive
COc1ccc(Br)c(C)c1,0.954% (inactive),–
O=C(O)CS,–,inactive
CCCn1cnc2c1c(=O)n(CCCCC(C)=O)c(=O)n2C,-0.482% [at 53 µM] (inactive),–
C[N+](C)(C)CCOC(=O)CCC(=O)OCC[N+](C)(C)C,-0.505% [at 53 µM] (inactive),–
CCN(CC)CCSC(=O)C(c1ccccc1)c1ccccc1,-0.268% [at 53 µM] (inactive),–
CCCc1ccc(OCC(=O)N2CCN(C(=O)COc3ccc(CCC)cc3OC)CC2)c(OC)c1,-2.91% [at 53 µM] (inactive),–
CCCC/C=C/C=C\C=O,-0.616% (inactive),–
CCCCCCCCCCCCCCCC(=O)O,–,inactive
